TGFb inhibitor = qHTS for Inhibitors of TGF-b; HepG2 CAGA-GFP TGF-b/SMAD3 reporter, GFP fluorescence, 18 h; TGF-beta stimulated, 500 pg/mL final; Potency, µM (doses to about 46.1 µM), inactives show at the highest dose activity, negative = inhibition, usual class: inhibitors; actives 1.2% (n = 410,000); further: on the % scale 0 is the no-effect control and ±100 the full control effect; nearly all actives have a fitted effect of over 65% in size
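Using HEPG2 CAGA-GFP reporter cells at 1000 cells/well, we pinned test compounds, stimulated with recombinant TGF-beta (500 pg/mL final) and measured total well GFP after 18 h.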
KB-3-1 cytotox = qHTS assay for MDR1-selective chemotherapeutics: Primary screen using the parental adenocarcinoma cell KB-3-1; AID 1347075, 2019; Potency, µM (series often up to 46.1 µM), hits mostly cytotoxic; actives 1.4% (n = 400,000); KB-3-1 viability, CellTiter-Glo ATP luminescence, 72 h; further: on the % scale 0 is the no-effect control and ±100 the full control effect; nearly all actives have a fitted effect of over 60% in size
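Here the drug-naive KB-3-1 line serves as comparator for MDR sub-line selectivity; cells received compound titrations, 72 h at 37 °C, then CellTiter-Glo readout.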
HT1080NT lethal = qHTS for induction of synthetic lethality in tumor cells producing 2HG: qHTS for the HT-1080-NT fibrosarcoma cell line; HT-1080-NT fibrosarcoma viability, CellTiter-Glo ATP luminescence, 48 h; Potency, µM (highest dose often 46.1 µM), without a hit: at the highest dose activity, negative = less viability, usual class: cytotoxic; actives 1.6% (n = 360,000);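 further: NT is the 2HG producing partner of a matched IDH1 knockdown line; 0% = DMSO-treated cells and -100% = media-only wells without cells; nearly all actives have a fitted effect of over 55% in size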
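HT-1080-NT fibrosarcoma cells (2HG-overproducing), 750 cells/well in RPMI with 5% FBS, dosed after 2 h and incubated 48 h at 37C. CellTiter-Glo luminescence normalized to DMSO and no-cell wells; concentration-response curves fitted and classed.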
HepG2 tox = qHTS for Inhibitors of TGF-b: Cytotox Counterscreen; actives 0.76% (n = 410,000); Potency, µM (doses to about 46.1 µM), without a hit: at the top dose activity change, negative = cytotoxicity, actives largely listed as cytotoxic; HepG2 CAGA-GFP viability, ATP luminescence, 18 h
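HepG2 CAGA-GFP cells (1000/well, DMEM with 1% FBS) received compound, then TGF-beta at 500 pg/mL final, and were incubated 18 hours at 37 degrees C. Viability was read by CellTiter-Glo luminescence. Media-only wells were set as complete cell-killing and DMSO as no toxicity.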
HT1080 IDH1KD tx = qHTS for induction of synthetic lethality in tumor cells producing 2HG: qHTS for the HT-1080-IDH1KD cell line. HT-1080 IDH1 knockdown viability, ATP luminescence, 48 h. Potency, µM (highest dose often 46.1 µM), for the others: at the top dose activity, negative = toxicity, hits mostly cytotoxic. actives 2% (n = 360,000);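 further: 0% = DMSO wells and -100% = cell-free medium wells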
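CellTiter-Glo luminescence after 48 h compound exposure at 37 degrees C of IDH1-knockdown HT-1080 cells in 5% FBS RPMI. %Activity scaled between DMSO wells and cell-free media wells, with curves fitted and assigned curve classes.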
KB-V1 MDR tox = qHTS assay for MDR1-selective chemotherapeutics: Primary screen using the drug-selected MDR subline cells KB-V1. KB-V1 MDR cells viability, CellTiter-Glo, 72 h. actives 3.4% (n = 400,000). Potency, µM (highest dose often 46.1 µM), actives largely listed as cytotoxic; further: on the % scale 0 is the no-effect control and ±100 the full control effect; nearly all actives have a fitted effect of over 60% in size
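Drug-selected KB-V1 cells, grown in DMEM lacking phenol red with 10% FBS, receive compound titrations; after three days at 37 degrees C, surviving cell ATP is quantified by CellTiter-Glo luminescence and responses normalized and curve-fitted.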
* marks the source's active call; other numbers are inactive results; i = inactive; ? = inconclusive; · = not tested or not shown; ! = a repeat was not active; [ ] = dose if it differs, or a comment. Hits are enriched below; roughly 6.6% of the tested compounds scored in any of these assays. The call rests on the fitted dose curve; in most records, active means well fitted curve in the direction sought with a large enough effect; inconclusive means small, poorly fitted or top-dose-only effect, or another doubt; inactive means no such curve, though single readings can be large; an effect the other way counts as inactive or inconclusive. Potency means the concentration at half of the fitted maximal effect.

SMILES	TGFb inhibitor	KB-3-1 cytotox	HT1080NT lethal	HepG2 tox	HT1080 IDH1KD tx	KB-V1 MDR tox
COc1ccc(-c2nc3ccccc3o2)cc1NC(=O)COc1ccc(C)c(C)c1	14%	5.8µM*	·	-13%	·	?
COc1ccccc1-c1c(-c2ccc(OCC(=O)NN)cc2O)n[nH]c1C(F)(F)F	-14%	i	-6%	-27%	-4%	i
Cc1ccc(S(=O)(=O)N2CCN(c3nc(-c4cncnc4)nc4ccccc34)CC2)cc1	·	·	-1%	·	1%	·
CN(C)c1nc(=NCc2ccco2)ss1	0.32µM*	i	-3%	-74%	-6%	i
CC(C(=O)Nc1ccccc1)n1nnc2sc3c(c2c1=O)CCCC3 (centres undefined)	14µM*	i	·	-26%	·	i
Cc1cc(C(=O)Nc2ccc3c(c2)OCO3)no1	-3%	i	?	-15%	21µM*	i
CCC(C)Sc1nc2c(c(=O)[nH]c(=O)n2C)n1CC(O)COc1ccccc1C (centres undefined)	?	?	-13%	-28%	-18%	18µM*
CCN(CC)c1ccc(/C=N\NC(=O)c2cccc3cc[nH]c23)cc1	-25%	23µM*	?	-4%	5.2µM*	13µM*
COC(=O)c1ccccc1NC(=O)Cn1nnc(-c2ccc(OC)cc2)n1	7%	i	15%	-21%	5%	15µM*!
CN(C(=O)c1ccccc1Cl)C1CCCCC1	17%	i	17%	0%	-2%	i
CCOC(=O)/C(=C(/C)N)C1CC(=O)NC1=O (centres undefined)	10%	i	-2%	-2%	5%	i
COC(=O)c1ccc(OCC2c3cc(OC)c(OC)cc3CCN2C(=O)c2ccco2)cc1 (centres undefined)	0%	i	-29%	-20%	?	6.5µM*
O=C(NCCn1ccc2ccccc21)c1ccc(Cl)cc1	?	i	·	-40%	·	?
CCCN1C(=O)c2ccccc2NC1c1ccc(OC)cc1O (centres undefined)	-3%	?	-8%	-17%	-17%	5.8µM*
CCOC(=O)c1c(-c2cccs2)csc1NC(=O)CCCC(=O)O	0%	i	0%[9.24 µM]	-2%	-27%	?
CC1CCN(S(=O)(=O)c2ccc3c(ccn3CC(=O)NCc3ccccc3F)c2)CC1	?	i	·	-22%	·	i
CCNC(=O)c1ccc2nc(Cc3ccccc3)oc2c1	-3%	i	·	-2%	·	i
O=C(c1cccc(C(F)(F)F)c1)N1CCC(O)(CS(=O)(=O)Cc2ccc(Cl)cc2)CC1	-1%	i	-26%	-11%	-23%	12µM*
COc1ccc(-c2nc3sc(CCNC(=O)c4ccc(Br)o4)c(C)n3n2)cc1	?	?	·	-43%	·	i
O=C(CN1CCN(c2cccc(C(F)(F)F)c2)CC1)N(C1CCCC1)C1CCS(=O)(=O)C1 (centres undefined)	-21%	i	4%	-9%	4%	21µM*
N=c1oc2cc(O)ccc2cc1C(=O)Nc1ccc(Br)cc1	-23%	23µM*	?	1%	?	18µM*
COC(=O)C[C@H]1C=C[C@@H](C(C(=O)OC)C(=O)OC)CN1C(C)=O	-14%	i	14%	-1%	13%	i
O=C(CN1C(=O)CC(c2ccccc2)Sc2ccccc21)Nc1cccc(Cl)c1 (centres undefined)	9%	?	·	11%	·	21µM*
CC(=O)C1=C(c2ccc(Cl)c(Cl)c2)N(C(C)=O)n2cnnc2S1	5.6µM*	·	·	-94%	·	·
Cc1nc(Cc2nnc(SCC(=O)N3c4ccccc4NC(=O)C3(C)C)o2)cs1	0%	i	-3%	-6%	-5%	i
SMILES	TGFb inhibitor	KB-3-1 cytotox	HT1080NT lethal	HepG2 tox	HT1080 IDH1KD tx	KB-V1 MDR tox
COc1ccc2c(CNCCc3ccccc3)c(C(=O)O)n(Cc3cccc(F)c3)c2c1	?	·	·	-31%	·	·
CC(NC(=O)Nc1ccc(Cl)cc1)c1ccccc1 (centres undefined)	?	i	0%	-33%	-1%	i
CCOC(=O)c1ccc(N2C(=O)c3n[nH]c(-c4ccco4)c3C2c2ccc(OC)cc2OC)cc1 (centres undefined)	16µM*	?	·	-46%	·	?
COc1ccc(CN2c3c(Br)cccc3C(=O)CS2(=O)=O)cc1	?	i	23µM*	-34%	?	i
COc1ccc(C(=O)/C=C/c2cn(CC(O)CN3CCN(C)CC3)c3ccccc23)cc1OC (centres undefined)	?	i	16µM*	-187%	15µM*	i
CCOc1ccc(OCC)c(NC(=O)C2CCCN(S(=O)(=O)c3cc(Br)cc4c3N(C(=O)CC)CC4)C2)c1 (centres undefined)	?	i	·	-29%	·	i
COc1ccc(-c2cc(C(F)(F)F)nc(SCC(=O)N(C)Cc3cn(C)nc3C)n2)cc1OC	-6%	?	-1%	4%	1%	18µM*
Cc1ccc(CN2C(=O)C(=O)c3cc(C)ccc32)cc1	?	?	-5%	-14%	-10%	?
O=C1C=C(c2ccc3ccccc3c2)C[C@@H](c2ccc(Cl)cc2)C1	?	?	12%	-11%	6%	?
CCc1cc(=O)oc2c(C)c(OS(C)(=O)=O)ccc12	-7%	i	-1%	-4%	-4%	4.1µM*
C(=C\c1c[nH]c2ccccc12)/c1nccc2ccccc12	?	i	·	11µM*	·	i
O=C(Nc1ccc(N2CCOCC2)c(Cl)c1)c1ccc(-n2cnnc2)cc1	-5%	i	5%	2%	3%	i
COc1ccc(C(NC(=O)C2CCN(CCOc3ccc(Cl)cc3Cl)CC2)c2ccccc2C)cn1 (centres undefined)	?	?	-7%	-102%	23%	?
CCCCN(CCCC)S(=O)(=O)c1ccc(NC(=O)Cc2cccs2)cc1	?	i	?	-19%	?	5.2µM*
O=C(NC(c1ccccc1)c1cnccn1)C1CCN(CCOc2ccc(Cl)cc2Cl)CC1 (centres undefined)	?	i	16µM*	-96%	?	i
O=C(Nc1cccc([N+](=O)[O-])c1)c1ccncc1	?	i	22%	-10%	20%	i
Cc1ccc(-c2cn3c(n2)sc2cc(C(=O)N4CCCCC4)ccc23)cc1	-21%	i	·	-33%	·	i

Compound activity from PubChem.
